Reference: PubChem BioAssay AID1159580 (chemical genetic matrix, 2015)
Where “and” joins values, the source holds several entries; their conditions need not be identical. Identical values can stand only once. Among all 5,500 compounds or so, about 2,000 (36%) were called active. About 18% were inconclusive and are not listed. Rule as the data show it: active = normalized growth mostly below about 0.91 (no sharp cut-off); inconclusive = no clear call, values can overlap the other calls; inactive = mostly above about 0.92. This is one part of the list.

Assay: chemical genetic growth profiling, strain panel (AID 1159580);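 also: tested at 20 µM; growth read once vehicle control cultures reached saturation at 30 °C; 1 = growth at the plate median or of vehicle wells; lower values mean less growth of the strain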
Settings: S. cerevisiae deletion strains, growth OD

Measured: normalized growth

C=C1c2c(Cl)ccc(O)c2C(O)=C2C(=O)[C@]3(O)C(O)=C(C(N)=O)C(=O)[C@@H](N(C)C)[C@@H]3[C@@H](O)[C@H]12
inactive: locus YAL013W, strain DEP1, active compounds read low 0.972 | locus YAL021C, strain ccr4, active compounds read low 0.964 | locus YAL026C, strain drs2, active compounds read low 0.934 | locus YAL030W, strain snc1, active compounds read low 0.981 | locus YBL061C, strain skt5, active compounds read low 0.976 | locus YBR009C, strain hhf1, active compounds read low 0.958 | locus YBR021W, strain FUR4, active compounds read low 0.914 | locus YBR023C, strain chs3, active compounds read low 0.966 | locus YBR171W, strain sec66, active compounds read low 0.999 | locus YBR229C, strain ROT2, active compounds read low 0.977 | locus YBR231C, strain swc5, active compounds read low 0.978 | locus YBR279W, strain paf1, active compounds read low 0.956 | locus YCL011C, strain gbp2, active compounds read low 0.935 | locus YCL016C, strain dcc1, active compounds read low 0.936 | locus YCL029C, strain bik1, active compounds read low 0.948 | locus YCL061C, strain MRC1, active compounds read low 0.954 | locus YCL069W, strain vba3, active compounds read low 0.977 | locus YCR088W, strain abp1, active compounds read low 0.981 | locus YDL005C, strain med2, active compounds read low 0.99 | locus YDL035C, strain GPR1, active compounds read low 0.954 | locus YDL040C, strain nat1, active compounds read low 0.993 | locus YDL074C, strain BRE1, active compounds read low 0.946 | locus YDL101C, strain DUN1, active compounds read low 0.965 | locus YDL134C, strain PPH21, active compounds read low 0.909 | locus YDL185W, strain tfp1, active compounds read low 0.961 | locus YDL192W, strain arf1, active compounds read low 0.95 | locus YDR001C, strain nth1, active compounds read low 0.973 | locus YDR069C, strain doa4, active compounds read low 0.965 | locus YDR101C, strain arx1, active compounds read low 0.961 | locus YDR137W, strain rgp1, active compounds read low 0.977 | locus YDR150W, strain NUM1, active compounds read low 0.98 | locus YDR159W, strain sac3, active compounds read low 0.966 | locus YDR162C, strain NBP2, active compounds read low 0.945 | locus YDR195W, strain ref2 1.01 | locus YDR297W, strain sur2, active compounds read low 0.981 | locus YDR318W, strain mcm21, active compounds read low 0.947 | locus YDR334W, strain swr1, active compounds read low 0.949 | locus YDR335W, strain msn5, active compounds read low 0.967 | locus YDR388W, active compounds read low 0.986 | locus YDR392W, strain spt3, active compounds read low 0.849 | locus YDR502C, strain sam2, active compounds read low 0.98 | locus YEL003W, strain gim4, active compounds read low 0.967 | locus YEL037C, strain rad23, active compounds read low 0.962 | locus YEL061C, strain CIN8 (second series), active compounds read low 0.974 | locus YEL061C, strain CIN8, active compounds read low 0.976 | locus YER016W, strain bim1, active compounds read low 0.964 | locus YER110C, active compounds read low 0.989 | locus YER111C, strain swi4, active compounds read low 0.949 | locus YER155C, strain BEM2 (second series), active compounds read low 0.947 | locus YER155C, strain BEM2, active compounds read low 0.992 | locus YER167W, strain BCK2, active compounds read low 0.962 | locus YFR010W, strain ubp6, active compounds read low 0.958 | locus YGL078C, strain dbp3, active compounds read low 0.964 | locus YGL086W, strain mad1, active compounds read low 0.964 | locus YGL167C, strain pmr1, active compounds read low 0.971 | locus YGL173C, strain kem1, active compounds read low 0.983 | locus YGL227W, strain vid30, active compounds read low 0.997 | locus YGL240W, strain doc1, active compounds read low 1.01 | locus YGL248W, strain PDE1, active compounds read low 0.916 | locus YGL253W, strain hxk2, active compounds read low 0.968 | locus YGR078C, strain PAC10, active compounds read low 0.882 | locus YGR135W, strain pre9, active compounds read low 0.94 | locus YGR229C, strain SMI1, active compounds read low 0.957 | locus YGR252W, strain gcn5, active compounds read low 0.967 | locus YHR013C, strain ard1, active compounds read low 0.975 | locus YHR027C, strain rpn1, active compounds read low 0.962 | locus YHR030C, strain SLT2, active compounds read low 0.969 and 0.993 | locus YHR079C, strain IRE1 (second series), active compounds read low 0.961 | locus YHR079C, strain IRE1, active compounds read low 0.985 | locus YHR094C, strain hxt1, active compounds read low 0.974 | locus YHR129C, strain ARP1, active compounds read low 0.958 | locus YHR142W, strain chs7, active compounds read low 0.981 | locus YHR200W, strain rpn10, active compounds read low 0.952 | locus YIL066C, strain RNR3, active compounds read low 0.915 | locus YIL073C, strain SPO22, active compounds read low 0.952 | locus YIL125W, strain kgd1, active compounds read low 0.98 | locus YIR030C, strain dcg1, active compounds read low 0.98 | locus YJL092W, strain hpr5, active compounds read low 0.966 | locus YJL095W, strain BCK1 (second series), active compounds read low 0.976 | locus YJL095W, strain BCK1, active compounds read low 0.898 and 0.992 | locus YJL115W, strain asf1, active compounds read low 0.979 | locus YJL129C, strain trk1, active compounds read low 1.01 | locus YJL134W, strain LCB3, active compounds read low 0.98 | locus YJL154C, strain vps35, active compounds read low 0.985 | locus YJL164C, strain tpk1, active compounds read low 0.928 | locus YJL166W, strain qcr8, active compounds read low 0.976 | locus YJL168C, strain set2, active compounds read low 0.974 | locus YJL187C, strain SWE1 (second series), active compounds read low 0.885 | locus YJR043C, strain POL32, active compounds read low 0.879 | locus YJR066W, strain TOR1, active compounds read low 0.951
active: locus YER015W, strain faa2, active compounds read low 0.912
